Laboratory results taken from PubChem BioAssay (NCATS).
Results filed as inconclusive are left out. Activity calls are given as the source filed them. The call rests on the fitted dose curve; in most records, active means well fitted curve in the direction sought with a large enough effect; inconclusive means small, poorly fitted or top-dose-only effect, or another doubt; inactive means no such curve, though single readings can be large or run the other way.

target: Calcium and integrin-binding protein 1 (Homo sapiens) (UniProt Q99828); test: Validation qHTS for Identification of Calcium Integrin Binding protein 1 (CIB1) Competitor (AID 1508618); conditions: CIB1-GST / FITC-alphaIIb peptide fluorescence polarization; series mostly up to 114 µM; activity change, negative = inhibition: at the top concentration
Excerpt: Assay Provider: Ulhas P. Naik, PhD
Sidney Kimmel Medical College
Thomas Jefferson University, Philadelphia, PA
Primary function of platelets is to maintain hemostasis. At the site of vascular injury, platelets adhere to adhesive proteins such as collagen and von Willebrand factor. Adherent platelets are activated and generate soluble platelet agonists such as thrombin, ADP and thromboxane A2. Following exposure of circulating platelets to these agonists, results in platelet shape change, granule secretion and activation of platelet integrin alphaIIb-beta3. Ligand binding to activated integrin alphaIIb-beta3 triggers outside-in signaling, leading to platelet aggregation, stabilization of platelet plug, and clot retraction. Upon atherosclerotic plaque rupture also causes platelet plug formation, which underlies a number of cardiovascular diseases such as myocardial infraction and stroke. A number of anti-platelet drugs such as aspirin, clopidogrel, prasugrel, vorapaxar, and eptifibatide are currently available to prevent the thrombotic complications. However, these anti-platelet agents have several limitations including inherent variability in individual responses, developing resistance, and serious bleeding side effects. For these reasons they are not suitable for long-term protection. Based on the experiences with current anti-platelet drugs, it appears that the most useful therapeutic approach is to intersect the secondary responses such as integrin outside-in signaling or recruitment of platelets by TxA2 and secreted ADP. Compounds, which can largely preserve the primary hemostatic function of platelets but inhibit secondary response will be most desired therapeutic agents for treatment of cardiovascular disease.
CIB1 is a calcium integrin binding protein, which specifically interact with the alphaIIb subunit of integrin alphaIIb-beta3. Binding of CIB1 to alphaIIb regulates the outside-in signaling in platelets, which is needed for thrombus stabilization and thrombus growth. […] Therefore, we propose that discovery of a small molecule that can prevent the association of CIB1 and alphaIIb-beta3 will be a potential anti-platelet agent that can block the thrombus formation without undue effect on hemostasis.
To develop fluorescence polarization (FP) assay using fluorescently labeled alphaIIb peptide and CIB1 protein. Using FP assay characterize the binding affinity, competitive inhibition, and acceptable Z factor (0.5 to1) in order to perform the HTS to identify small molecule compound that can prevent CIB1 binding to platelet integrin alphaIIbbeta3. This assay is screened against the NCATS LOPAC library to validate the amenability of the assay to qHTS.
[1] Naik MU, Nigam A, Manrai P, et al. CIB1 deficiency results in impaired thrombosis: the potential role of CIB1 in outside-in signaling through integrin alpha IIb beta 3. J Thromb Haemost. 2009;7(11):1906-1914. doi:10.1111/j.1538-7836.2009.03581.
SEQUENCE No. (1, 2, 3, etc.); […] (e.g., Cells, Incubation, Reagent, etc.); VALUE and DESCRIPTION.
1; Reagent; 3 uL; Protein or buffer (4/3x)
2; Compound; 46 nL; Control inhibitor / compound library
3; Time; 15 min; Room temperature incubation
4; Reagent; 1 uL; Fluorescent labeled peptide (4x)
5; Time; 1000 rpm; Centrifuge
6; Time; 15 min; Room temperature incubation
7; Detection; Ex 480/ Em 540; ViewLux Fluorescence Read
NOTES (numbers refer to sequence above)
1; Protein Mixture: C1B1-GST (final concentrations of 1 uM). Buffer composition: 5 mM HEPES pH 7.4, 125 mM NaCl, 5 mM CaCl2, 0.01% Tween20.
2; Control Inhibitor: unlabeled peptide (final concentration range 17.4 nM to 572 uM). Compound Library final concentration range 18.3 nM to 114 uM.
3; Room temperature incubation.
4; Fluorescent Labeled Peptide: FITC-aIIb (final concentration of 100 nM). Sequence of alphaIIb peptide: Acetyl-[…]-FITC (purity is 95.83%).
6; Room temperature incubation.
[…]
On the % scale 0 is the no-effect control and ±100 the full control effect.

Chain of Calcium and integrin-binding protein 1 (Homo sapiens) (Q99828 whole entry, looked up): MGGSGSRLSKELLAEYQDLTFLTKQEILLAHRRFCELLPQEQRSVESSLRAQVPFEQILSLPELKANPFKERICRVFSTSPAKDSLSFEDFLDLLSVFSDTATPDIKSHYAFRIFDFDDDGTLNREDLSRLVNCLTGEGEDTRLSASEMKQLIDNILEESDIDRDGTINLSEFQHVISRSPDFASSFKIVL

SMILES	activity change, negative = inhibition
C[N+](C)(C)CCO	7.54% (inactive)
O=[N+]([O-])c1ccc(-c2nc(-c3ccc(F)cc3)c(-c3ccncc3)[nH]2)cc1	15.3% (inactive)
Clc1ccc2c(c1)N=C(N1CCNCC1)c1ccccc1N2	9.53% (inactive)
CC(C)N(CCC(=O)c1ccc2ccccc2c1)Cc1ccccc1	0.888% (inactive)
CCN(CC)CCNC(=O)c1ccc(NS(C)(=O)=O)cc1	12.2% (inactive)
COc1cccc2c1[C@@H]1CN(CCCCn3c(=O)[nH]c4c(sc5ncc(-c6ccccc6)nc54)c3=O)C[C@@H]1CO2	9.97% (inactive)
Brc1ccc([C@H]2CN3CCSC3=N2)cc1	-0.488% (inactive)
COc1ccccc1N1CCN(CCN2C(=O)CC3(CCCC3)CC2=O)CC1	13.9% (inactive)
Cc1nn(-c2ccccc2)c(C)c1/C=N/N1CCN(Cc2ccccc2)CC1	7.71% (inactive)
NC(N)=NCCCCN=C(N)N	5.98% (inactive)
COC(=O)C1=CO[C@@H](O)[C@@H]2C(CO)=CC[C@H]12	7.84% (inactive)
CN(C)c1cc2c(Nc3ccc4c(cnn4Cc4ccccc4)c3)ncnc2cn1	-3.09% (inactive)
N[C@@H](Cn1ccc(=O)c(O)c1)C(=O)O	7.04% (inactive)
Nc1ncnc2n[nH]c(Nc3ccc(F)cc3)c12	-2.32% (inactive)
Cn1cnc2c(NCc3ccccc3)nc(NCCO)nc21	-0.715% (inactive)
